Targets with a hit are over-represented here; the source holds about 7,900 in all. About 0.6% of all pairs of compound and target were hits.
Tests used:
Experiment in all cases: log2 fold change, soluble protein after heating vs DMSO (PISA); higher = thermal stabilisation; K562 cells, 10 uM, 30 min; active = over 0.2 and 3.5 SD of the protein, either way, in both replicates (recomputed)
saracatinib = compound: CN1CCN(CCOc2cc(OC3CCOCC3)c3c(Nc4c(Cl)ccc5c4OCO5)ncnc3c2)CC1 [saracatinib]
Summary of the method: (§1)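 For each measurement, 10 μM compound was applied for 30 min to K562 cells at 2×10^6 cells/mL. Aliquots were heated for 3 min across 48°C-58°C, pooled, and extracted in PBS with 0.5% NP-40 at 4°C; the supernatant after 21,000xg for 90 min was soluble protein. This was quantified by TMTpro 16plex LC-MS/MS with channel sums equalised, and thermal stability was reported relative to control samples from duplicates, on a log2 fold-change scale.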

sotrastaurin = compound: CN1CCN(c2nc(C3=C(c4c[nH]c5ccccc45)C(=O)NC3=O)c3ccccc3n2)CC1 [sotrastaurin]
Summary of the method: as §1

alvocidib = compound: CN1CC[C@H](c2c(O)cc(O)c3c(=O)cc(-c4ccccc4Cl)oc23)[C@H](O)C1 [alvocidib]
Summary of the method: as §1

Tubastatin A = compound: CN1CCc2c(c3ccccc3n2Cc2ccc(C(=O)NO)cc2)C1 [Tubastatin A]
Summary of the method: as §1

[1] = compound: CNC(=O)C1=CC=CC=C1NC2=NC(=NC=C2Cl)NC3=C(C=C(C=C3)N4CCOCC4)OC
Summary of the method: as §1

defactinib = compound: CNC(=O)c1ccc(Nc2ncc(C(F)(F)F)c(NCc3nccnc3N(C)S(C)(=O)=O)n2)cc1 [defactinib]
Summary of the method: as §1

rucaparib = compound: CNCc1ccc(-c2[nH]c3cc(F)cc4c3c2CCNC4=O)cc1 [rucaparib]
Summary of the method: as §1

[2] = compound: CNc1nc(-c2ccc3c(N)n[nH]c3c2)cc(N2C[C@@H](C(=O)NC3CCCCC3)CC[C@H]2C)n1
Summary of the method: as §1

encorafenib = compound: COC(=O)N[C@@H](C)CNc1nccc(-c2cn(C(C)C)nc2-c2cc(Cl)cc(NS(C)(=O)=O)c2F)n1 [encorafenib]
Summary of the method: as §1

[3] = compound: COC(=O)[C@H](CCSC)NC(=O)C1=C(C=C(C=C1)NC[C@H](CS)N)C2=CC=CC=C2
Summary of the method: as §1

Measured: log2 fold change

SPAST (UniProt Q9UBP0)
UniProt Q9UBP0, sequence (Q9UBP0 whole entry, looked up): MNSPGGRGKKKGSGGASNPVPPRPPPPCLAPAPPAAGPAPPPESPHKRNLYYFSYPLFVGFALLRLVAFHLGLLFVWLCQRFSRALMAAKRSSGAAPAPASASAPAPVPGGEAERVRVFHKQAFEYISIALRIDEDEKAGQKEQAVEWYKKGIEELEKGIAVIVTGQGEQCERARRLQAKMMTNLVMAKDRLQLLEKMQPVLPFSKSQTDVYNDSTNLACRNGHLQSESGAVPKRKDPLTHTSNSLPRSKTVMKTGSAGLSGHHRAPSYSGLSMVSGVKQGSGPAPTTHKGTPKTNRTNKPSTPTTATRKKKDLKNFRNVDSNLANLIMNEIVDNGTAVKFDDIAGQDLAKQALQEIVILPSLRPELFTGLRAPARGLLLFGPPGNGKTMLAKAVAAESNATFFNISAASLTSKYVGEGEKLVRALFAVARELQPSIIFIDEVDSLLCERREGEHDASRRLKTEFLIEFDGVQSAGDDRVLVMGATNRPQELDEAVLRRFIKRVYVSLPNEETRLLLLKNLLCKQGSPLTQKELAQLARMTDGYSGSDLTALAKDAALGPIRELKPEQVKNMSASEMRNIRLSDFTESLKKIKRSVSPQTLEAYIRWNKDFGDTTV
inactive: saracatinib -0.016 | sotrastaurin -0.015 | alvocidib -0.203 | Tubastatin A 0.003 | [1] -0.01 | defactinib -0.056 | rucaparib 0.073 | [2] 0.115 | encorafenib 0.038 | [3] -0.037

TAF6L (UniProt Q9Y6J9)
UniProt Q9Y6J9, sequence (Q9Y6J9 whole entry, looked up): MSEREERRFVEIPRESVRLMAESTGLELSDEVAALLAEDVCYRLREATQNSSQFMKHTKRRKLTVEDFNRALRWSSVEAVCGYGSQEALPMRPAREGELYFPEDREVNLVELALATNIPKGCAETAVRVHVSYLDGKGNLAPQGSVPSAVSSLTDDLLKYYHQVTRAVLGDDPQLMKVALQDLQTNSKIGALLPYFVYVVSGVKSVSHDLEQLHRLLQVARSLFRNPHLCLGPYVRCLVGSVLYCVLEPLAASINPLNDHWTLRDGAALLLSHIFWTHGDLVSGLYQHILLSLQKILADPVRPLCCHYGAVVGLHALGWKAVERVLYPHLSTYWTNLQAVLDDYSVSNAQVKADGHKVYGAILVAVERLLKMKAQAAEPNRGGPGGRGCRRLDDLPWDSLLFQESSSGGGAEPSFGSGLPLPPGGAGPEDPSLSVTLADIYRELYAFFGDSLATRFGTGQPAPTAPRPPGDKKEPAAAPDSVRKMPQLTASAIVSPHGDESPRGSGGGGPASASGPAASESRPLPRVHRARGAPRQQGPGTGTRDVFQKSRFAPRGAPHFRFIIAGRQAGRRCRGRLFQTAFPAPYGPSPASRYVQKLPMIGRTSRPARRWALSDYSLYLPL
inactive: saracatinib 0.148 | sotrastaurin -0.2 | alvocidib -0.055 | Tubastatin A -0.012 | [1] -0.044 | [2] 0.035

SNX15 (UniProt Q9NRS6)
UniProt Q9NRS6, sequence (Q9NRS6 whole entry, looked up): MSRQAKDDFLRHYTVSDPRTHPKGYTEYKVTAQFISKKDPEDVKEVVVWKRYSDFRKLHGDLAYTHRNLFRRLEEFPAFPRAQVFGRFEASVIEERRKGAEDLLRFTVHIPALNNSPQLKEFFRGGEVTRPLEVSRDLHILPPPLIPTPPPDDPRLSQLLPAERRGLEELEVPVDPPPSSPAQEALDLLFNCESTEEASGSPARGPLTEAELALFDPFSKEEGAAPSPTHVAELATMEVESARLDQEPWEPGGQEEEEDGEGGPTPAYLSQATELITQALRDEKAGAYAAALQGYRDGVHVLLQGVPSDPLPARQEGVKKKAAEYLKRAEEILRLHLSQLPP
inactive: saracatinib -0.039 | sotrastaurin -0.048 | alvocidib 0.133 | Tubastatin A 0.045 | defactinib -0.177 | rucaparib -0.063 | [2] -0.043 | encorafenib 0.098 | [3] 0.025

TIMM29 (UniProt Q9BSF4)
UniProt Q9BSF4, sequence (Q9BSF4 whole entry, looked up): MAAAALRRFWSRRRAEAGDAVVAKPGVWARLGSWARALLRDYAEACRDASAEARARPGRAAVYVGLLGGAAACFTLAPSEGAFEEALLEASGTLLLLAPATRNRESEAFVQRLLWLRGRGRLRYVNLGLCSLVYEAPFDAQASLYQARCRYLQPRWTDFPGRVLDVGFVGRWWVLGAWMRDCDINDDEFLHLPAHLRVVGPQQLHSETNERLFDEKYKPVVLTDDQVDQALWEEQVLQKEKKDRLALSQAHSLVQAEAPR
inactive: saracatinib 0.054 | sotrastaurin 0.051 | alvocidib -0.068 | Tubastatin A 0.003 | [1] -0.03 | defactinib 0.1 | rucaparib -0.008 | [2] 0.002 | encorafenib -0.098 | [3] 0.13

SRSF4 (UniProt Q08170)
inactive: saracatinib -0.065 | sotrastaurin 0.028 | alvocidib 0.135 | Tubastatin A 0.17 | [1] -0.283 | defactinib 0.045 | rucaparib 0.165 | [2] 0.013 | encorafenib 0.154 | [3] 0.023

SOAT1 (UniProt P35610)
inactive: saracatinib 0.026 | sotrastaurin -0.06 | alvocidib -0.02 | Tubastatin A -0.057 | [1] 0.186 | defactinib -0.053 | rucaparib -0.064 | [2] 0.014 | encorafenib 0.122 | [3] 0.111

SUPT5H (UniProt O00267)
inactive: saracatinib -0.01 | sotrastaurin -0.021 | alvocidib -0.075 | Tubastatin A 0.007 | [1] -0.004 | defactinib -0.126 | rucaparib -0.062 | [2] 0.039 | encorafenib 0.076 | [3] -0.017

TM7SF3 (UniProt Q9NS93)
UniProt Q9NS93, sequence (Q9NS93 whole entry, looked up): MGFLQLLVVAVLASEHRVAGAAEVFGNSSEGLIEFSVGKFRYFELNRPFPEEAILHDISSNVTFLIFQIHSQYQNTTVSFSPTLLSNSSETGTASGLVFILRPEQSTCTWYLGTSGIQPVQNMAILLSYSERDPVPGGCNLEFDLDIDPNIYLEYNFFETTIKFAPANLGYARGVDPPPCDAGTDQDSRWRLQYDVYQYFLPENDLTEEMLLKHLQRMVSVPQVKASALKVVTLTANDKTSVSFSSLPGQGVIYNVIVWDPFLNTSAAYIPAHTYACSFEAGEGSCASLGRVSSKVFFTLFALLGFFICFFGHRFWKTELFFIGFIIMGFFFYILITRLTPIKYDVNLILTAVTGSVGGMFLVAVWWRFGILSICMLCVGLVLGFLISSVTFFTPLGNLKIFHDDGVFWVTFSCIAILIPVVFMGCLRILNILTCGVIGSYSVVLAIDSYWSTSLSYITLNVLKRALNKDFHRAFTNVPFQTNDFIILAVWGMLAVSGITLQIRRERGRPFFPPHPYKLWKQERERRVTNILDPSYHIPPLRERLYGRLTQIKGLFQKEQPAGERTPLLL
inactive: saracatinib 0.072 | sotrastaurin 0.035 | alvocidib 0.068 | Tubastatin A -0.082 | [1] 0.039 | rucaparib -0.077 | [2] -0.011 | encorafenib 0.089

SMAP2 (UniProt Q8WU79)
UniProt Q8WU79, sequence (Q8WU79 whole entry, looked up): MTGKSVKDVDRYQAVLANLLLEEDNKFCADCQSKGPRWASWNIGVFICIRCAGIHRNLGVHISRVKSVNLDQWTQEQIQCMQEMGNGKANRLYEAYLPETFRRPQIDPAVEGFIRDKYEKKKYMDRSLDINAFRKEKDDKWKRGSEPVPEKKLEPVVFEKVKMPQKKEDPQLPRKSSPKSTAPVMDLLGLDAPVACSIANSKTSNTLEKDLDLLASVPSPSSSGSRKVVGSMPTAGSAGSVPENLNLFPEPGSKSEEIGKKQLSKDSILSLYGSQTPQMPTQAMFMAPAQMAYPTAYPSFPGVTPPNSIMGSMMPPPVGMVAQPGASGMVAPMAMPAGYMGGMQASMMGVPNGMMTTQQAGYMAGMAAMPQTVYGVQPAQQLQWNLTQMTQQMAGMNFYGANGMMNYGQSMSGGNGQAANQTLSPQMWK
inactive: saracatinib -0.047 | sotrastaurin -0.052 | alvocidib -0.057 | Tubastatin A 0.029 | [1] 0.107 | defactinib -0.12 | rucaparib 0.114 | [2] -0.026 | encorafenib 0.087 | [3] -0.043

SNRPD3 (UniProt P62318)
UniProt P62318, sequence (P62318 whole entry, looked up): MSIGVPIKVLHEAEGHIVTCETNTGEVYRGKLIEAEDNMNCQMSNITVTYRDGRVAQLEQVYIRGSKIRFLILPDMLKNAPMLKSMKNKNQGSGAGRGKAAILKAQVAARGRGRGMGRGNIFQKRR
inactive: saracatinib 0.004 | sotrastaurin 0.068 | alvocidib 0.069 | Tubastatin A -0.097 | [1] 0.038 | defactinib 0.137 | rucaparib 0.017 | [2] -0.098 | encorafenib -0.027 | [3] -0.003

SMG1 (UniProt Q96Q15)
inactive: saracatinib -0.039 | sotrastaurin 0.041 | alvocidib -0.085 | Tubastatin A 0.014 | [1] 0.042 | defactinib 0 | rucaparib 0.025 | [2] -0.12 | encorafenib 0.023 | [3] 0.017

STARD7 (UniProt Q9NQZ5)
UniProt Q9NQZ5, sequence (Q9NQZ5 whole entry, looked up): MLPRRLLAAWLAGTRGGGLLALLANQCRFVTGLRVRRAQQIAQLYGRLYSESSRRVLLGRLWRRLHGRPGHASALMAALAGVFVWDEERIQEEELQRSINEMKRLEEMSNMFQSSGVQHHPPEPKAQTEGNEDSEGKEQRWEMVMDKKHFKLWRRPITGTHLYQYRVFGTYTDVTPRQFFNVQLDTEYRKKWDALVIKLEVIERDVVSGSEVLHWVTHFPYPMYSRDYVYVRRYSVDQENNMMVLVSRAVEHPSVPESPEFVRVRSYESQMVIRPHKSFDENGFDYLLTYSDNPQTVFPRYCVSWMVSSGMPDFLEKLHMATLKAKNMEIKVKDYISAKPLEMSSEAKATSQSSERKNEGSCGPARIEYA
inactive: saracatinib -0.021 | sotrastaurin 0.041 | alvocidib -0.122 | Tubastatin A -0.005 | [1] -0.012 | defactinib -0.047 | rucaparib -0.009 | [2] -0.014 | encorafenib 0.03 | [3] -0.043

TBC1D10B (UniProt Q4KMP7)
UniProt Q4KMP7, sequence (Q4KMP7 whole entry, looked up): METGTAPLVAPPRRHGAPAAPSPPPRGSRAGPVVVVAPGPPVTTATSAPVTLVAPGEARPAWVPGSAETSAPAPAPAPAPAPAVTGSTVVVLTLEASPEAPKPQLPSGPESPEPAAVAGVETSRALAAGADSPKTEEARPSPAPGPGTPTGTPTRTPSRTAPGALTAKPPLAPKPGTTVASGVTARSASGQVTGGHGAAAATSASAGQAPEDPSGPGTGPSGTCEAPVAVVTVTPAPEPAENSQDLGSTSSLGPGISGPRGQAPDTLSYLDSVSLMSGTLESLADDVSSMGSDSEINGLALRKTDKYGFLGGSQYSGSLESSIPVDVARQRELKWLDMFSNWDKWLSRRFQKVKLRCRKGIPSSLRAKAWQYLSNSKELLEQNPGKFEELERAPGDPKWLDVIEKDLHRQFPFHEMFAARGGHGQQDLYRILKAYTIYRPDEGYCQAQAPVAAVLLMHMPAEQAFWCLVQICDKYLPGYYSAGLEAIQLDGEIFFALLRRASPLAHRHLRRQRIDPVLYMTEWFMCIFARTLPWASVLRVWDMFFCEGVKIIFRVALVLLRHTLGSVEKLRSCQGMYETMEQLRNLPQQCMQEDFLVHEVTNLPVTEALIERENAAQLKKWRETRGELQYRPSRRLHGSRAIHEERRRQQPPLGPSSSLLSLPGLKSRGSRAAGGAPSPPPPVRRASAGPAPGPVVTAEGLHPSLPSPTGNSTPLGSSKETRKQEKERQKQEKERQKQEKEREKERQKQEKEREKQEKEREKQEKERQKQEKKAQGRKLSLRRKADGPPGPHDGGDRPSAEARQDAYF
inactive: saracatinib -0.025 | sotrastaurin -0.036 | alvocidib -0.036 | Tubastatin A 0.001 | [1] -0.015 | defactinib -0.008 | rucaparib 0.094 | [2] 0.009 | encorafenib 0.048 | [3] -0.023

SUCLA2 (UniProt Q9P2R7)
UniProt Q9P2R7, sequence (Q9P2R7 whole entry, looked up): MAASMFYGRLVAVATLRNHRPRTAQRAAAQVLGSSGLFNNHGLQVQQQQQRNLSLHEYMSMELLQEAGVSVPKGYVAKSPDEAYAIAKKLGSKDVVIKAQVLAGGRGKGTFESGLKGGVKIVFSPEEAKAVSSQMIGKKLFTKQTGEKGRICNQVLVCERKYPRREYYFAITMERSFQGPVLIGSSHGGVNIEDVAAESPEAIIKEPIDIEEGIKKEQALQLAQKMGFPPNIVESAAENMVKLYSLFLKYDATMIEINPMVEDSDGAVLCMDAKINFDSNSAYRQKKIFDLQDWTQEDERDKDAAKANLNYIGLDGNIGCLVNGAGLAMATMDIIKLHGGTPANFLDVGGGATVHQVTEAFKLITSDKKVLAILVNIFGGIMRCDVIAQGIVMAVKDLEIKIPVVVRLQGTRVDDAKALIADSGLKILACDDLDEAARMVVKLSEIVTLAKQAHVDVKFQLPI
inactive: saracatinib -0.013 | sotrastaurin 0.03 | alvocidib 0.011 | Tubastatin A 0.024 | [1] 0.011 | defactinib -0.037 | rucaparib -0.029 | [2] -0.048 | encorafenib 0.021 | [3] -0.008

From the supplement of paper PMC10849652
